Structures are written as SMILES. “And” between values parts separate entries of the source, which are not always exact repeats. Identical values can stand only once. Results filed as inconclusive are left out. Values without a mark were called inactive. The source made the active and inactive calls. Calls come from the whole dose curve; as a rule, active = well fitted cell-killing curve with a large enough effect in the repeat runs; inconclusive = weak or mixed curves, or effect the other way; inactive = flat fitted curve, though single readings scatter.
% is set by controls: 0 for no effect and ±100 for the full control effect; potency is the fitted concentration of half-maximal effect.

This assay in a line: qHTS RealTime-Glo MT Cell Viability Assay in HEK293 cells - 40 hour (AID 1224874). Note: nearly all actives have a fitted effect of over 50% in size. Particulars: RealTime-Glo luminescence; max response: active compounds read low. An excerpt:
U.S. Tox21 Program National Center for Advancing Translational Sciences [NCATS] NIH Chemical Genomics Center [NCGC] U.S. Environmental Protection Agency [EPA] National Institutes of Environmental Health Sciences [NIEHS] National Toxicology Program [NTP] U.S. Food and Drug Administration [FDA] Tox21 Assay Overview: Measure of cell viability is critical in the cell-base assay. Analysis of cell viability is necessary for the characterization of cell responses to cytotoxic drugs and environmental stress. A RealTime-Glo MT Cell Viability Assay to monitor cell viability in real time of continues cell culture during 40 hours of compound treatment was used to screen Tox21 10K library compounds in Hek293 cells. The RealTime-Glo MT Cell Viability Assay is a nonlytic, homogeneous, bioluminescent method to measure cell viability in real time using a simple, plate-based method. The assay involves adding NanoLuc luciferase and a cell-permeant prosubstrate to cells in culture. Viable cells reduce the proprietary prosubstrate to generate a substrate for NanoLuc luciferase. This substrate diffuses from cells into the surrounding culture medium, where it is rapidly used by the NanoLuc Enzyme to produce a luminescent signal. The signal correlates with the number of viable cells, making the assay well suited for cytotoxicity studies.
Tox21 Assay Protocol Summary: The mixture of Hek293 cell suspension and reagents were dispensed at 600cells/6 ul/well in 1536-well tissue culture treated black solid bottom plates using a Multidrop dispenser. After the assay plates were incubated at a 37 C/5% CO2 incubator for 5 hours, 23 nL of compounds dissolved in DMSO, positive and negative controls was transferred to the assay plate by a pintool work station. The plates were incubated at 37 C for 40 hours. The luminescence intensity were measured at 0h, 8h, 16h, 24h, 32h and 40h time points using ViewLux plate reader during compound treatment.
For orientation: Quantitative high-throughput screening tests each substance at several concentrations.
Consider `CCCCCCCCCCCC`, for which the max response is 0.33%.
The same measure, in the same setting: with `O=C(O)COc1nn(Cc2ccccc2)c2ccccc12` the figure was 3.59%.
The same measure, in the same setting: as for `CC(=O)OCC(CCn1cnc2cnc(N)nc21)COC(C)=O`, the figure is -0.0813%; as for `N=C(N)c1ccc2cc(OC(=O)c3ccc(N=C(N)N)cc3)ccc2c1`, 1.38%; as for `C[C@@H]1CCN(C(=O)[C@H](CCCN=C(N)N)NS(=O)(=O)c2cccc3c2NC[C@H](C)C3)[C@@H](C(=O)O)C1`, 4.96%.
Same read-out and setting: with `Cn1c(N)c(N=O)c(=O)n(C)c1=O` the figure was 4.01%.
Consider `N[C@H]1CN(c2c(F)cc3c(=O)c(C(=O)O)cn(C4C[C@H]4F)c3c2Cl)CC12CC2` (stereo not given in full), for which the max response is 11.4%.
Same read-out and setting: with `C=C(C)CS(=O)(=O)O` the figure was -0.0402%; with `O=c1n(CCO)c(=O)n(CCO)c(=O)n1CCO`, -3.8% and 5.95%.
On the same count and under the same terms, as for `CCCC(=O)O[C@]1(C(=O)CO)CC[C@H]2[C@@H]3CCC4=CC(=O)CC[C@]4(C)[C@H]3[C@@H](O)C[C@@]21C`, the figure is 0.181%; as for `CCN1CCC[C@H]1CNC(=O)c1cc(S(N)(=O)=O)ccc1OC`, -3.58%; as for `CCOC(=O)[C@H](CCc1ccccc1)N[C@@H](C)C(=O)N1[C@H](C(=O)O)C[C@@H]2CCC[C@@H]21`, 6.09%.
Same read-out and setting: as for `C[C@H]1C[C@@H](O)CC(C)(C)C1`, the figure is -10.6%.
`CC(=O)Nc1ccc(S(N)(=O)=O)cc1`: the max response is 14.7%.
The same measure, in the same setting: as for `CC(C[N+](C)(C)C)OC(N)=O` (stereo not given), the figure is 4.17%.
Consider `FC(F)OC(Cl)C(F)(F)F` (stereo not given), for which the max response is 5.59%.
On the same count and under the same terms, with `CCCCCCCCS(=O)(=O)Cl` the figure was 19.7%; with `CC(NC(CCc1ccccc1)C(=O)O)C(=O)N1C(=O)N(C)CC1C(=O)O` (stereo not given), -1.88%; with `CC/C=C\CCOC(C)=O`, -1.39%.
On the same count and under the same terms, as for `CCO[Si](CCC1CCC2OC2C1)(OCC)OCC` (stereo not given), the figure is 14.1%; as for `CCc1ccc(O)c(OC)c1`, 4.24%; as for `COC(=O)[C@@H](N)Cc1ccc(O)c(O)c1`, 2.16%.
Still for that read-out and setting: with `CCCCOCCOCCOCc1cc2c(cc1CCC)OCO2` the figure was -15.9%; with `C[N+](C)(C)CC(O)CC(=O)[O-]` (stereo not given), -3.45%; with `N=C(N)c1ccccc1`, -0.53%.
Turning to `O=c1[nH]c(=O)n([C@H]2C[C@H](O)[C@@H](CO)O2)cc1I`, the max response was 5.93%.
Same read-out and setting: with `CC(=O)OCC(=O)[C@@]1(O)CC[C@H]2[C@@H]3CCC4=CC(=O)CC[C@]4(C)[C@H]3C(=O)C[C@@]21C` the figure was -9.91%.
On to `Nc1ccccc1S(=O)(=O)O`, for which the max response is 0.0936%.
Regarding `CCOc1ccc(C(=O)OCCN(CC)CC)cc1`, the max response was 4.37%.
As for `CC(C)(c1ccc(O)cc1)c1ccc(O)cc1`, the Potency is 48 µM (active).
Turning to `COC(=O)CCSCCC(=O)OC`, the max response was 0.851%.
Regarding `Cc1nc2c([nH]1)c(=O)n(C)c(=O)n2Cc1ccco1`, the max response was 1.42%.
On to `O=c1cc(-c2ccccc2)oc2ccccc12`, for which the Potency is 11 µM (active) and 14.8 µM (active).
On to `CCOC(C)(C)C`, for which the max response was 7.98%.
Same read-out and setting: as for `CCCCC/C=C\CCC=O`, the figure is 1.73%; as for `O=C(O)CNC(=O)c1ccc([N+](=O)[O-])cc1`, -0.136%.
In the case of `O=C(CCCN1CCC(O)(c2cccc(C(F)(F)F)c2)CC1)c1ccc(F)cc1`, the Potency is 21.3 µM (active).
Consider `CCSC(=O)N(CC(C)C)CC(C)C`, for which the max response is 5.8%.
Same read-out and setting: with `CO/N=C(/C(=O)N[C@@H]1C(=O)N2C(C(=O)OCOC(=O)C(C)(C)C)=C(C)CS[C@H]12)c1csc(N)n1` the figure was 3.21%; with `COC(C)(C)CCCC(C)CC=O` (stereo not given), 3.83%.

Values taken from PubChem BioAssay (Tox21).
